“And” between values parts separate entries of the source, which are not always exact repeats. Identical values can stand only once. Some structures have more than one record in an assay (separate samples or runs), and their calls can disagree. The source made the active and inactive calls. The calls were made as follows: active = hit-call score of the fitted dose curve at least 0.9, where 1 is the maximum; inactive = score below 0.9.

The text below walks through data of PubChem BioAssay (EPA / NIEHS).

Read-out in this test: UDP glucuronosyltransferase (UGT1A6), UGT1A6 (gene 54578)
Nature of the test: LTEA_HepaRG_UGT1A6: Life Technologies and Expression Analysis (LTEA) Assay for UDP glucuronosyltransferase (UGT1A6) using HepaRG (AID 2283539). The settings on record: mRNA level, 48 h; actives raise or lower the signal. Here is the method:
LTEA_HepaRG is a cell based, multiplexed-readout assay that uses HepaRG, a human liver cell line, with measurements taken at 48 hours after chemical dosing on a 96-well plate.LTEA_HepaRG_UGT1A6 is one of 102 assay component(s) measured in the LTEA HepaRG cell culture assay. It is a marker of NR mediated metabolism.Data from the assay component LTEA_HepaRG_UGT1A6 was analyzed into 1 endpoint. This assay endpoint, LTEA_HepaRG_UGT1A6, was analyzed with bidirectional fitting relative to DMSO as the negative control and baseline of activity. Using a type of inducible reporter, measures of mRNA induction for gain or loss-of-signal activity can be used to understand regulation of transcription factor activity. To generalize the intended target to other relatable targets, this assay endpoint is annotated to the transferase intended target family, where the subfamily is glucuronosyltransferase.
A total of 1060 chemcials from the ToxCast library were tested in eight-point concentration-response experiments. Cell culture and cytotoxicity assays were conducted at Thermo Fisher Scientific's Custom Services facility (Madison, WI). A single lot of human HepaRG cells (Thermo Fisher Scientific, Frederick, MD) was used for the cell culture experiments. 96-well format collagen type I coated plates of human HepaRG cells were prepared using established methods. Briefly, cryopreserved HepaRG cells were thawed, plated at a density of approximately 100,000 cells/well in HepaRG Thaw, Plate, and General Purpose media (HPRG770, Thermo Fisher Scientific), and incubated for 48 hours. 0.5% DMSO was selected as vehicle control to balance the requisite need of DMSO in HepaRG cultures to maintain differentiation (for example, baseline metabolism, proportions of hepatocytes vs. cholangiocytes), while enabling further hepatic receptor pathway activation (for example, PXR and CAR) in response to chemical exposure. 48 hours after plating, the culture medium was replaced with HepaRG Serum-Free Incudtion Media. Cells were exposed to each test chemical in duplicate and maintained in CO2 incubators for another 48 hours. Chemical plates were thawed to room temperature and 200x concentrations of treatment groups were prepared. 8-point conentration-reponse curves were made with the highest exposure at 100 uM, followed by half-log dilutions, all in 0.5% DMSO. Each test plate contained variouse controls, induction positive controls (1mM phenobarbital), cytotoxicity positive controls ([…] aflatoxin B1), vehicle controls (0.5% DMSO), and total lysis controls (0.5% DMSO). Cell morphology images were taken using an Essen IncuCyte FLR automated microscope, with six 96-well plates imaged in about 24 minutes. Images were captured and exported and JPEG files. Spent culture media was transfered to black-well plates for the LDH assay, and remaining media was sorted at -80 C for later use. Cells were treated with RLT buffer and frozen until shipped for gene expression analysis. Total RNA was isolated from the cell suspension in 75 uL of Buffer RLT (Qiagen, Germantown, MD 20874) by Quintiles/Expression Analysis (Durham, NC) using a custom isolation procedure. Total RNA from each plate well was transferred to a preamplification plate. Fluidigm's 96.96 Dynamic ArrayTM (Fluidigm, Amsterdam, the Netherlands) technology was used for gene expression analyses by quantitative reverse transcription polymerase chain reaction (qRT-PCR, performed by Quintiles/Expression Analysis, Durham, NC)89. Standard TaqManTM Assays (Applied Biosystems/ThermoFisher Scientific, Foster City, CA) were used to assess the expression of 93 genes selected based on their selectivity and sensitivity to important hepatic receptors known to be modulated by environmental chemicals; importance in human hepatocyte functionality; and hepatotoxicity. […]
With `C=CC1(C)OC(=O)N(c2cc(Cl)cc(Cl)c2)C1=O` (stereo not given), the molecule was called inactive.
Still for that read-out and setting: in the case of `CC(C)C1(C)N=C(c2nc3ccccc3cc2C(=O)O)NC1=O` (stereo not given) it was “inactive”; in that of `CCCCC(CC)COC(=O)c1ccccc1C(=O)OCC(CC)CCCC` (stereo not given), “inactive”.
By AC50 is commonly meant the midpoint of the concentration-response curve, whichever way the signal moves. As for `CCCN(CCC)c1c([N+](=O)[O-])cc(S(N)(=O)=O)cc1[N+](=O)[O-]`, the molecule was called inactive; the AC50 is 79.1 µM (active) and 78.9 µM (active).
With `CC(C)(C)c1ccc(CSc2cnn(C(C)(C)C)c(=O)c2Cl)cc1`, the AC50 was 18.8 µM (active).
Take `CCNc1nc(Cl)nc(NC(C)C)n1`: the molecule was called inactive.
As to `CCCC1COC(Cn2cncn2)(c2ccc(Cl)cc2Cl)O1` (stereo not given), the AC50 is 59.5 µM (active).
Regarding `COc1ccc(C(c2ccc(OC)cc2)C(Cl)(Cl)Cl)cc1`, the AC50 was 79.2 µM (active).
As to `Oc1ccccc1-c1ccccc1`, the molecule was called inactive.
Same read-out and setting: in the case of `O=C(O)c1nc(Cl)ccc1Cl` it was “inactive”.
Take `COC(=O)C=C(C)OP(=O)(OC)OC`: the call was inactive.
Turning to `CC(C)Oc1cc(-n2nc(C(C)(C)C)oc2=O)c(Cl)cc1Cl`, the AC50 is 76.5 µM (active).
For `C=CCC1=C(C)[C@@H](OC(=O)[C@@H]2[C@@H](C=C(C)C)C2(C)C)CC1=O`, the result was inactive.
For `N#Cc1cc(Br)c(O)c(Br)c1`, the AC50 was 23.5 µM (active).
Still for that read-out and setting: in the case of `C#CCOS(=O)OC1CCCCC1Oc1ccc(C(C)(C)C)cc1` (stereo not given) it was 26.4 µM (active).
As for `CS/C(C)=N/OC(=O)N(C)SN(C)C(=O)O/N=C(\C)SC`, the molecule was classed as inactive.
Consider `CCNc1nc(Cl)nc(NCC)n1`, for which the call was inactive.
The same measure, in the same setting: in the case of `Cc1cc(Cl)ccc1OCC(=O)O` it was “inactive”.
`COP(N)(=O)SC` (stereo not given): the result was inactive.
For the molecule `COC(=O)N(OC)c1ccccc1COc1ccn(-c2ccc(Cl)cc2)n1`, the AC50 is 73.3 µM (active).
For the molecule `CC1=C(C(=O)Nc2ccccc2)SCCO1`, the outcome was inactive.
For the molecule `CO/C=C(/C(=O)OC)c1ccccc1Oc1cc(Oc2ccccc2C#N)ncn1`, the AC50 is 78.4 µM (active) and 80.9 µM (active) and 86.7 µM (active).
Turning to `CON(C)C(=O)Nc1ccc(Cl)c(Cl)c1`, the result was inactive.
On the same count and under the same terms, with `CC(Oc1ccc(Cl)cc1Cl)C(=O)O` (stereo not given) the entry was “inactive”.
Same read-out and setting: with `CN(C)C(=S)SSC(=S)N(C)C` the entry was “inactive”.
Still for that read-out and setting: with `CCOc1cc(Oc2ccc(C(F)(F)F)cc2Cl)ccc1[N+](=O)[O-]` the entry was “inactive”.
Regarding `Cc1ccc(-c2c(Cl)nc(C#N)n2S(=O)(=O)N(C)C)cc1`, the AC50 was 27.4 µM (active).
Take `COc1cnc(OC)n2nc(NS(=O)(=O)c3c(OCC(F)F)cccc3C(F)(F)F)nc12`: the outcome was inactive.
On the same count and under the same terms, in the case of `COC(=O)C(C)Oc1ccc(Oc2ccc(Cl)cc2Cl)cc1` (stereo not given) it was “inactive”.
For `OC(c1ccc(Cl)cc1)(c1cncnc1)c1ccccc1Cl` (stereo not given), the AC50 is 74.1 µM (active).
Take `Fc1ccc(Oc2ccnc3cc(Cl)cc(Cl)c23)cc1`: the molecule was called inactive.
Take `CNC(=O)ON=CC(C)(C)SC`: the molecule was classed as inactive.
The same measure, in the same setting: in the case of `CCON=C(CC)C1=C(O)CC(c2c(C)cc(C)cc2C)CC1=O` (stereo not given) it was “inactive”.
In the case of `N#CC(CCc1ccc(Cl)cc1)(Cn1cncn1)c1ccccc1` (stereo not given), the AC50 was 81.9 µM (active).
As to `C=CCC1=C(C)C(OC(=O)C2C(C=C(C)C)C2(C)C)CC1=O` (stereo not given), the molecule was classed as inactive.
With `CC1COC(Cn2cncn2)(c2ccc(Oc3ccc(Cl)cc3)cc2Cl)O1` (stereo not given), the AC50 was 63.9 µM (active).
Take `COP(=S)(OC)Oc1nc(Cl)c(Cl)cc1Cl`: the call was inactive.
In the case of `CCc1nn(C)c(C(=O)NCc2ccc(C(C)(C)C)cc2)c1Cl`, the AC50 was 37.1 µM (active).
On to `COC(=O)c1ccccc1C(=O)OC`, for which the molecule was called inactive.
